# Assay results reported in PubChem BioAssay (NCI).
# The panel holds about 83,000 compounds, 20% with a hit somewhere; the sample as a whole holds those more often.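 Plates (96-well) were seeded with cells, treated with compound at one concentration, and incubated for 48 hours before percent growth was determined.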 A number with no mark means an inactive call. Active and inactive are the calls of the source. Rule for the calls: active = growth percent below 10; inactive = the rest.
# What was measured:
# Assay in all cases: NCI-60 one-dose screen, 48 h (100 = growth as untreated, 0 = no growth, -100 = all killed)
# Details in all cases: 10 µM
# NCI-H23 lung = tested on: NCI-H23 lung
# NCI-H226 lung = tested on: NCI-H226 lung
# HOP-62 NSCLC = tested on: HOP-62 NSCLC
# NCI-H460 lung = tested on: NCI-H460 lung
# HOP-92 NSCLC = tested on: HOP-92 NSCLC
# A549/ATCC NSCLC = tested on: A549/ATCC NSCLC
# 786-0 renal = tested on: 786-0 renal
# COLO 205 colon = tested on: COLO 205 colon
# DU-145 prostate = tested on: DU-145 prostate
# MDA-MB-231 breast = tested on: MDA-MB-231 breast
# RXF 393 renal = tested on: RXF 393 renal
# SF-268 CNS = tested on: SF-268 CNS
# SF-295 CNS = tested on: SF-295 CNS
# SF-539 CNS = tested on: SF-539 CNS
# UACC-257 melanoma = tested on: UACC-257 melanoma
# M14 melanoma = tested on: M14 melanoma
# K-562 leukemia = tested on: K-562 leukemia
# NCI-H522 lung = tested on: NCI-H522 lung
# MALME-3M melanoma = tested on: MALME-3M melanoma
Compound,growth (NCI-H23 lung),growth (NCI-H226 lung),growth (HOP-62 NSCLC),growth (NCI-H460 lung),growth (HOP-92 NSCLC),growth (A549/ATCC NSCLC),growth (786-0 renal),growth (COLO 205 colon),growth (DU-145 prostate),growth (MDA-MB-231 breast),growth (RXF 393 renal),growth (SF-268 CNS),growth (SF-295 CNS),growth (SF-539 CNS),growth (UACC-257 melanoma),growth (M14 melanoma),growth (K-562 leukemia),growth (NCI-H522 lung),growth (MALME-3M melanoma)
Cc1cc(=O)n2nnc3cc(Cl)c(Cl)cc3n12,95.6%,112%,111%,113%,101%,104%,108%,-63.7% (active),105%,107%,91.9%,101%,111%,108%,102%,96.9%,,,
COc1cc(N)c2ncccc2c1SC,93.6%,106%,107%,105%,94.6%,99.5%,116%,100%,104%,95.1%,121%,91.2%,109%,114%,98.3%,104%,122%,,
O=C1/C(=C/c2ccc([N+](=O)[O-])s2)Oc2cc(Cl)ccc21,14.7%,81.2%,31.6%,1.6% (active),,4.06% (active),14.3%,-28.3% (active),32.2%,-71.7% (active),-49.6% (active),-59.4% (active),52.1%,-10.9% (active),31.7%,2.51% (active),-8.29% (active),-78.2% (active),-49.5% (active)
CN(C)c1nc(N)c2nccnc2n1,87.9%,105%,111%,108%,101%,99.6%,109%,100%,108%,108%,115%,101%,84.4%,105%,111%,117%,128%,,
Cn1cnc([N+](=O)[O-])c1/C=C1\Oc2ccc(Br)cc2C1=O,93%,101%,100%,97.3%,,104%,91.4%,98%,91.9%,91.8%,102%,90%,87.6%,104%,84.8%,95.4%,67.1%,52.7%,96.2%
NC1=NC(c2ccccc2)C2=C(N1)/C(=C/c1ccccc1)CCC2 (configuration not stated),78.1%,109%,114%,98.9%,,87%,101%,112%,117%,101%,101%,91.7%,95%,92.8%,83.8%,61.9%,76.4%,48.4%,103%
O=C1CC(SC(=S)C2CCCC2=O)C(=O)N1 (configuration not stated),98.4%,92.4%,106%,104%,,101%,95.7%,116%,108%,105%,115%,102%,104%,104%,90.4%,101%,98%,109%,104%
Cc1cc(SCc2ccccc2)nc(N)n1,97.3%,115%,105%,111%,85.2%,105%,79.1%,127%,104%,107%,124%,100%,102%,,125%,115%,105%,,-0.674% (active)
COc1ccc(C2CC(c3cccs3)=NN2c2ccc(S(N)(=O)=O)cc2)cc1 (configuration not stated),104%,90.7%,97.8%,84.2%,63.1%,75.8%,96.5%,-89.6% (active),102%,91.9%,93.6%,97.6%,95.8%,104%,30.5%,78.4%,67.6%,,
NC1=NC(c2ccc(Cl)cc2)C2=C(N1)/C(=C/c1ccc(Cl)cc1)CCC2 (configuration not stated),61.1%,109%,140%,91.3%,,66.7%,90.4%,92%,97.2%,102%,34.5%,83.2%,67.5%,121%,79.4%,11%,43.5%,19.1%,97.7%
COc1ccc(/C=C2\CCCC3C2=Nc2ccccc2NC3c2ccc(OC)cc2)cc1 (configuration not stated),78.7%,94.9%,128%,94.8%,,88.5%,101%,116%,101%,82.4%,99.9%,102%,89.8%,135%,81.9%,71.1%,50.9%,6.67% (active),94.3%
COc1cc2c(Nc3ccc(-c4ccc(N)cc4)cc3)ncnc2c(OC)c1OC,70.6%,78.6%,85.9%,19.9%,,29.2%,48%,19.8%,34.9%,56.9%,103%,52.6%,-33.2% (active),17.5%,43.8%,13.8%,11%,48.6%,36.5%
CC1=NN(C(=O)c2nn(-c3ccc(Cl)cc3)cc2O)C(=O)C1,52.5%,40.3%,44.1%,24%,,45.6%,56.5%,53%,52.4%,63.2%,56.9%,38.4%,67%,51.9%,74.5%,50.9%,15.3%,42.3%,
COC(=O)c1c[nH]c2cc(OC(C)C)c(OC(C)C)cc2c1=O,97.6%,92.9%,37.9%,,80.5%,61.8%,110%,,110%,109%,94.7%,104%,105%,91%,87.6%,108%,98.9%,94.3%,125%
COc1ccc2c(c1)C(=O)/C(=C/c1ncc([N+](=O)[O-])n1C)O2,-5.43% (active),-24.6% (active),-27% (active),-42.6% (active),,,-26.3% (active),-47.5% (active),-13.6% (active),-18.1% (active),-54.4% (active),-39.7% (active),-18.4% (active),-29.4% (active),-43.9% (active),-37.7% (active),1.52% (active),-51.5% (active),-56.2% (active)
O=C1CSC(=S)N1/N=C/c1ccc(Cl)s1,90.3%,106%,95.4%,,110%,103%,102%,107%,109%,99.4%,108%,91.9%,100%,95.1%,110%,107%,105%,96.2%,103%
COc1cc2cc(Oc3ccc(NC(=O)Nc4ccc(Cl)c(Cl)c4)cc3)c(C)nc2cc1OC,8.26% (active),7.74% (active),55.2%,,-9.31% (active),4.35% (active),20.3%,4.03% (active),24.8%,47.8%,22.3%,43.7%,0.689% (active),38.5%,1.38% (active),25.8%,12.7%,-13.7% (active),14.9%
